# High-throughput results deposited in PubChem by National Center for Advancing Translational Sciences (NCATS).
# ClpP mod = qHTS Assay for Activators of ClpP; purified B. subtilis ClpP, FRET peptide cleavage, 20 min; Potency, µM (titrated, usually from 57.5 µM), for inactives: top-dose activity change, negative = active; 340,000 tested, 1.9% active; AID 651965, 2013; active = well fitted falling curve with a large enough effect; inconclusive = small, poorly fitted or top-dose-only effect; inactive = no such curve, though single readings can be large or run the other way; also: the source files actives as falling curves though it sought activators and does not explain the sign; nearly all actives have a fitted effect of over 65% in size
# Target sequence (P80244 whole entry, looked up): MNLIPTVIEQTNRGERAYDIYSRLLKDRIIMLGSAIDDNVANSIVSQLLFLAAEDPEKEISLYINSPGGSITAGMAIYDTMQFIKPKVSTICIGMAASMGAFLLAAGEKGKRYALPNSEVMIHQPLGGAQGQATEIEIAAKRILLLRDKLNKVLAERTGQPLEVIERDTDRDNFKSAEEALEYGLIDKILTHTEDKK
#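 Buffer: 100 mM Tris/HCl pH8, 100 mM KCl, 0.05% low protease BSA, 2.5% glycerol, 0.01% Tween-20. ClpP 10 microg/mL final; 20 min RT; delta FRET normalized to ADEP and DMSO controls.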
# TDP1 cell CPT = DT40-hTDP1 cell growth loss with CPT. chicken DT40 Tdp1-/-;hTDP1 cells + 20 nM CPT, ATP luminescence, 48 h. Potency, µM (series often up to 46.2 µM), for the others: at the top dose activity change, negative = growth inhibition, actives largely listed as inhibitors. 420,000 tested, 12% active; also: % is scaled to controls: 0 for no effect and ±100 for the full control effect; nearly all actives have a fitted effect of over 55% in size
#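 Cell growth measured by CellTiter-Glo luminescence after a minimum 48 h, 37 C compound exposure with 20 nM CPT in Tdp1-knockout DT40 cells stably expressing hTDP1, seeded 400/well; qHTS titration format.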
# TDP1 block = TDP1 (human) enzyme inhibition; Potency, µM (series often up to 130 µM), for the others: at the top dose activity change, negative = inhibition, usual class: inhibitors; recombinant TDP1, AlphaScreen DNA substrate cleavage; 350,000 tested, 0.28% active; also: % is scaled to controls: 0 for no effect and ±100 for the full control effect; nearly all actives have a fitted effect of over 40% in size
#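 Compounds were preincubated with Tdp1 (1 nM final) for 15 min at room temperature before substrate (15 nM final) started a 5 min reaction; beads (10 ug/ml final) were then added for 10 min before AlphaScreen detection.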
# DT40 TDP1 no CPT = qHTS for Inhibitors of human tyrosyl-DNA phosphodiesterase 1 (TDP1): qHTS in cells in absence of CPT; DT40 Tdp1-/- hTDP1 cells, no CPT, ATP luminescence, 48 h; Potency, µM (titrated, usually from 46.2 µM), for the others: top-dose activity change, negative = growth inhibition, hits mostly inhibitors; 420,000 tested, 15% active; also: % is scaled to controls: 0 for no effect and ±100 for the full control effect; nearly all actives have a fitted effect of over 55% in size
#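 Chicken DT40 Tdp1-/- cells complemented with human TDP1, screened without camptothecin (DMSO vehicle only), 400 cells/well. Compounds pin-transferred, cells incubated at 37 °C for at least 48 hr. Growth read as ATP-dependent luminescence (CellTiter-Glo, 30 min at RT).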
# * marks the source's active call; other numbers are inactive results; ? = inconclusive; nt = no result given; [ ] = dose if it differs, or a comment. Only some compounds are listed: those with a hit (about 17% of all), similar ones and a draw of the others. Unless noted, calls follow the shape of the dose curve; as a rule, active = well fitted curve in the direction sought with a large enough effect; inconclusive = small, poorly fitted or top-dose-only effect, or another doubt; inactive = no such curve, though single readings can be large; an effect the other way counts as inactive or inconclusive. Potency is read from the fitted curve at half-maximal effect.
SMILES,ClpP mod,TDP1 cell CPT,TDP1 block,DT40 TDP1 no CPT
CC(C)CN1CCc2nc(N3CCN(C)CC3)ncc2C1,-1%,-13%,9%,-24%
Cc1ccc(NC(=O)CCS(=O)(=O)c2cc3c4c(c2)CCN4C(=O)CC3)c(C)c1,1%,1%,8%,-13%
Cc1cc(C)c(C)c(S(=O)(=O)N2CCC(C(=O)NNC(=O)c3ccccc3O)CC2)c1C,28µM*,?,0%,16µM*
CCc1c(C)nc2nncn2c1NCc1ccc(Cl)cc1,2%,8.2µM*,-2%,4.6µM*
CCc1ccc(CN(Cc2ccco2)C(=O)c2cc(-c3ccc(C)c(F)c3)on2)cc1,0%,?,6%,?
COc1cccc(C(=O)Nc2ccc(F)cc2F)c1,-3%,-15%,2%,-15%
Cc1cc(C)c2c(CC(=O)Nc3cc(C(F)(F)F)ccc3Cl)coc2c1,3%,-19%,2%,?
Cc1ccc(/C=C2\SC(=S)N(CCCC(=O)NC3CCCC3)C2=O)cc1,-1%,-22%,2%,18µM*
CN1CCN(c2ncc3nc(-c4ccccc4)c(=O)n(C4CC4)c3n2)CC1,nt,21µM*,nt,?
COc1ccc(-n2c(CNc3ccc(C)cc3)nnc2SCC(=O)Nc2nc(-c3ccccc3)cs2)cc1,2%,5.6µM*,2%,10µM*
CC(C)(C)NC(=O)NC(=O)CN1CCN(Cc2ccccc2)CC1,1%,?,8%,?
COc1cccc(CSc2nc3ccncc3[nH]2)c1,nt,?,nt,18µM*
Cc1ccc(NC(=O)c2nc(SCc3ccccc3F)ncc2Cl)cc1,9%,-14%,nt,-7%
Cc1cc(-n2c(C)nc3ccccc3c2=O)ccc1NC(=O)c1ccc(C)c([N+](=O)[O-])c1,-1%,7.3µM*,3%,5.2µM*
Cc1ccc(CNCC(O)(c2ccc(F)cc2)c2ccc(F)cc2)cc1,-1%,21µM*,1%,?
COc1ccc(C(=O)N2CCN(S(=O)(=O)c3ccc4c(c3)OCCO4)CC2)cc1OC,-1%,-25%,0%,-17%
CCn1c(=N)n(CC(O)c2ccco2)c2ccccc21 (centres undefined),0%,-7%,-3%,-15%
CCOc1ccc(NS(=O)(=O)c2ccc(C(=O)N(C)C)s2)cc1,0%,?,6%,?
C=C(C)COc1ccc(-c2[nH]ncc2-c2ccc(OC)cc2)c(O)c1,-18%,?,nt,?
CC(=O)N1CCc2cc(S(=O)(=O)NC3CCCc4ccccc43)ccc21 (centres undefined),-1%,13µM*,5%,14µM*
N#CCc1ccccc1[N+](=O)[O-],nt,nt,13%,nt
S=c1nc(Cc2ccccc2)[nH]c2ccccc12,nt,26µM*,nt,?
COc1ccc(-c2oc3ncn4nc(COc5c(C)cccc5C)nc4c3c2-c2ccc(OC)cc2)cc1,4%,?,1%[12.3 µM],?
CN(C)C(=O)c1cccc(-c2ccc3nncn3c2)c1,-12%,-2%,nt,-4%
O=C(COC(=O)c1c2c(nc3ccccc13)CCCC2)c1cccs1,-6%,29µM*,4%,?
COc1ccc(CCN(C)C(=O)c2cnn(-c3nccc(-c4ccc(C)o4)n3)c2C)cc1OC,nt,5%[9.04 µM],nt,-46%
Cc1ccc(OCCC(=O)Nc2ccc3c(c2)OCCCO3)cc1,-4%,-23%,0%,-24%
Cn1c(=O)c2c(SC3CCCC3)nc(C3CC3)nc2n(C)c1=O,0%,?,4%,21µM*
